Results as given in PubChem BioAssay (NCI).
The panel holds about 83,000 compounds, 20% with a hit somewhere; the sample as a whole holds those more often.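 Step 1: grow cells in 96-well plates. Step 2: add test compound at a single concentration. Step 3: incubate 48 h. Step 4: record percent growth.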 The source made the active and inactive calls. Rule for the calls: active = growth percent below 10; inactive = the rest.

Assays:
Assay in all cases: NCI-60 one-dose screen, 48 h (100 = growth as untreated, 0 = no growth, -100 = all killed)
Conditions in all cases: 10 µM unless noted
HCT-15 colon = test system: HCT-15 colon
HT29 colon = test system: HT29 colon
SNB-75 CNS = test system: SNB-75 CNS
SNB-19 CNS = test system: SNB-19 CNS
U251 CNS = test system: U251 CNS
PC-3 prostate = test system: PC-3 prostate
SK-MEL-5 melanoma = test system: SK-MEL-5 melanoma
UACC-62 melanoma = test system: UACC-62 melanoma
LOX IMVI melanoma = test system: LOX IMVI melanoma
SK-MEL-28 melanoma = test system: SK-MEL-28 melanoma

Measured: growth

COc1ccccc1-c1c(-c2ccc(Cl)cc2)c2cc3c(cc2[nH]c1=O)OCCO3
inactive: HCT-15 colon 73.5% | HT29 colon 69.6% | SNB-75 CNS 88.6% | SNB-19 CNS 94.9% | U251 CNS 75.3% | PC-3 prostate 41.5% | SK-MEL-5 melanoma 63.8% | UACC-62 melanoma 71% | LOX IMVI melanoma 73.9% | SK-MEL-28 melanoma 90.4%

CCOC(=O)c1c(SC)nn(-c2cc(=O)[nH]c3ccc(Br)cc23)c1N
inactive: HCT-15 colon 106% | HT29 colon 107% | SNB-75 CNS 94% | SNB-19 CNS 101% | U251 CNS 94.1% | PC-3 prostate 94.2% | SK-MEL-5 melanoma 101% | UACC-62 melanoma 102% | LOX IMVI melanoma 90.1% | SK-MEL-28 melanoma 117%

COc1cc(/C=C/C(=O)c2c(C)oc3nc[nH]c(=O)c23)ccc1O
inactive: HCT-15 colon 98.1% | HT29 colon 108% | SNB-75 CNS 84.4% | SNB-19 CNS 97.3% | U251 CNS 103% | PC-3 prostate 103% | SK-MEL-5 melanoma 101% | UACC-62 melanoma 96.5% | LOX IMVI melanoma 97.7% | SK-MEL-28 melanoma 101%

CC(=O)[C@@H]1CC[C@]2(C(N)=O)CC[C@]3(C)[C@H](CC[C@@H]4[C@@]5(C)CCC(=O)C(C)(C)[C@@H]5CC[C@]43C)[C@@H]12
inactive: HCT-15 colon 103% | HT29 colon 95.9% | SNB-75 CNS 89% | SNB-19 CNS 102% | U251 CNS 103% | PC-3 prostate 78.5% | SK-MEL-5 melanoma 101% | UACC-62 melanoma 84.5% | LOX IMVI melanoma 99.2% | SK-MEL-28 melanoma 100%

COc1cccc(CCC(=O)c2cc3c(N)c(C(=O)Nc4cccc(Cl)c4C)sc3nc2C)c1
active: SNB-75 CNS -14.5% | SK-MEL-5 melanoma 3.62%
inactive: HCT-15 colon 13.8% | HT29 colon 10.8% | SNB-19 CNS 24.1% | U251 CNS 16.7% | PC-3 prostate 18.8% | UACC-62 melanoma 27% | LOX IMVI melanoma 33.1% | SK-MEL-28 melanoma 44.5%

O=C(/C=C/c1ccc[nH]1)c1ccc(-n2ccc(C(F)(F)F)n2)cc1
active: PC-3 prostate 8.84%
inactive: HCT-15 colon 86.6% | HT29 colon 97.3% | SNB-75 CNS 51.6% | SNB-19 CNS 75.5% | U251 CNS 20% | SK-MEL-5 melanoma 99.9% | UACC-62 melanoma 90.3% | LOX IMVI melanoma 97.1% | SK-MEL-28 melanoma 103%

COc1ccc(/C=C/C(=O)c2ccc(Nc3ncnc4ccccc34)cc2)cc1OC
inactive: HCT-15 colon 75.9% | HT29 colon 13.9% | SNB-75 CNS 92.2% | SNB-19 CNS 79.1% | U251 CNS 54.1% | PC-3 prostate 65.4% | SK-MEL-5 melanoma 91.9% | UACC-62 melanoma 87.1% | LOX IMVI melanoma 44.2% | SK-MEL-28 melanoma 98.1%

COc1ccc(-c2nn(Cc3ccccc3)c3c2-c2oncc2CC3)cc1OC
inactive: HCT-15 colon 93.4% | HT29 colon 108% | SNB-75 CNS 105% | SNB-19 CNS 104% | U251 CNS 93.1% | PC-3 prostate 86.6% | SK-MEL-5 melanoma 102% | UACC-62 melanoma 86.8% | LOX IMVI melanoma 86.2% | SK-MEL-28 melanoma 105%

COc1ccc2c(c1)c(CC(=O)NCCOCCOCC(=O)Nc1ccc(OC)c(C(N)=O)c1O)c(C)n2C(=O)c1ccc(Cl)cc1
inactive: HCT-15 colon 95.5% | HT29 colon 102% | SNB-75 CNS 89.6% | SNB-19 CNS 106% | U251 CNS 93.3% | PC-3 prostate 74.6% | SK-MEL-5 melanoma 96.6% | UACC-62 melanoma 98.8% | LOX IMVI melanoma 90% | SK-MEL-28 melanoma 119%

CCCCCCCCCCN=C(N)N=C(N)N
inactive: HCT-15 colon 71.1% | HT29 colon 41.6% | SNB-19 CNS 38.7% | U251 CNS 34.8% | PC-3 prostate 22.1% | UACC-62 melanoma 37.2% | LOX IMVI melanoma 47.3% | SK-MEL-28 melanoma 63.3%
active: SNB-75 CNS 3.65% | SK-MEL-5 melanoma 4.63%

CCN(CCNc1cc(OC)cc2cccnc12)CCc1ccccc1
inactive: HCT-15 colon 73.1% | HT29 colon 70% | SNB-75 CNS 83.7% | SNB-19 CNS 98.1% | U251 CNS 101% | PC-3 prostate 87.5% | SK-MEL-5 melanoma 95.3% | UACC-62 melanoma 99.8% | LOX IMVI melanoma 86.5% | SK-MEL-28 melanoma 102%

NS(=O)(=O)c1cccc(NC(=O)C(=O)C2C(=O)Nc3ccccc32)c1 (stereo not given)
inactive: HCT-15 colon 99.8% | HT29 colon 102% | SNB-75 CNS 74.6% | SNB-19 CNS 100% | U251 CNS 107% | PC-3 prostate 88.8% | SK-MEL-5 melanoma 96.7% | UACC-62 melanoma 94.4% | LOX IMVI melanoma 95.6% | SK-MEL-28 melanoma 107%

NNC(=O)/C(=C\c1ccc([N+](=O)[O-])cc1)CC(=O)c1ccc(Cl)c(Cl)c1
inactive: HCT-15 colon 89.6% | HT29 colon 88.4% | SNB-75 CNS 63.3% | SNB-19 CNS 89.6% | U251 CNS 91.8% | PC-3 prostate 79.4% | SK-MEL-5 melanoma 93.6% | UACC-62 melanoma 73.8% | LOX IMVI melanoma 71.3% | SK-MEL-28 melanoma 103%

O=C1NC(=S)NC(=O)C1=Cc1cccc(C=C2C(=O)NC(=S)NC2=O)c1
inactive: HCT-15 colon 105% | HT29 colon 104% | SNB-75 CNS 98.9% | SNB-19 CNS 98.9% | U251 CNS 114% | PC-3 prostate 104% | SK-MEL-5 melanoma 100% | UACC-62 melanoma 101% | LOX IMVI melanoma 102% | SK-MEL-28 melanoma 110%
